Source: PubChem BioAssay (Tox21)
Inconclusive results are not listed. Values without a mark were called inactive.

These compounds were tested against Glucocorticoid receptor (Homo sapiens) (UniProt P04150) (assay: qHTS assay to identify small molecule agonists of the glucocorticoid receptor (GR) signaling pathway (AID 720691; active = well fitted activation curve with a large enough effect in the signal ratio in the repeat runs, not every such curve was filed as active; the % refers to the signal ratio)). Settings: GR-bla HeLa, beta-lactamase reporter ratio, 18 h; series mostly up to 62.4 µM; activation: at the top concentration.
Sequence of Glucocorticoid receptor (Homo sapiens) (P04150 whole entry, looked up): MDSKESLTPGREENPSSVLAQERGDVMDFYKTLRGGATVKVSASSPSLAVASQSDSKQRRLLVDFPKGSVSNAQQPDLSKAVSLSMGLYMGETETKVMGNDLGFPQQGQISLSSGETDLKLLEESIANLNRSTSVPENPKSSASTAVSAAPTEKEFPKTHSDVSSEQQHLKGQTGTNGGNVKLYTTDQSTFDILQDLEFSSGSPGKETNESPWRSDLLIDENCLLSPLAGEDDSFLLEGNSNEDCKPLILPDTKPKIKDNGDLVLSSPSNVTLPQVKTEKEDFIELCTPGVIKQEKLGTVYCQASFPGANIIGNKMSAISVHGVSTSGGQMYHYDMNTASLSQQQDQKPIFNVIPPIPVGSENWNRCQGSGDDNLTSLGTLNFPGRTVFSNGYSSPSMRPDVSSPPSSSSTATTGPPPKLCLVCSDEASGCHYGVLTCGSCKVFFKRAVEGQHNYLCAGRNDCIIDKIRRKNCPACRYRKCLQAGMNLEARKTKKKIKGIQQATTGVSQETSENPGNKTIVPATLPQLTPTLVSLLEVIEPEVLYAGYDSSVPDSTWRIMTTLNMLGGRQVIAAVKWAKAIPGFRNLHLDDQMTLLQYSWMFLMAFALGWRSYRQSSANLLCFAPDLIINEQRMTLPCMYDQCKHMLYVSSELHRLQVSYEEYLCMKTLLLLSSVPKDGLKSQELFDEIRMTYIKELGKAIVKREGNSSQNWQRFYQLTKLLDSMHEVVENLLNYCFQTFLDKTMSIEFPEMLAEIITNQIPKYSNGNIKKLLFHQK
Procedure, shortened: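 Beta-lactamase reporter activity, read as fluorescence intensity, was measured in GR-bla HeLa cells exposed to compounds for 18 h at 37 C and then loaded with LiveBLAzer B/G FRET substrate for 2 h at room temperature.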
% is scaled to controls: 0 for no effect and ±100 for the full control effect.

SMILES | activation
CCCCCCCCN(C)C | 1.33%
CC[C@H](C)[C@H](N)C(=O)O | -0.838%
CCN(CC)CCc1nc(-c2ccccc2)no1 | 2.26% [at 29.2 µM]
CCOC(=O)CC(=O)c1cc(F)c(Cl)nc1Cl | 0.164% [at 79.2 µM]
Cc1ccc(C)o1 | -2.1% [at 79.2 µM]
CC(C)CCCC(C)CCO (configuration not stated) | 1.24%
COc1ccc2[nH]c(S(=O)Cc3ncc(C)c(OC)c3C)nc2n1 (configuration not stated) | -2.65%
CC(C)c1ccccc1C(C)C | -5.88%
NCc1ccccc1 | 1.63%
CC(C)(C)c1ccc(S)cc1 | -0.182%
CNS(=O)(=O)Cc1ccc2[nH]cc(CCN(C)C)c2c1 | 0.0218%
COc1ccccc1OC(=O)Oc1ccccc1OC | -4.76%
Cc1c(Cn2ccnc2)c2ccccc2n1CCC(=O)O | -1.18%
CCOc1cc(OCC)c(C(=O)CCC(=O)O)cc1OCC | 0.489%
O=S(=O)(O)c1ccc(O)c2ncccc12 | 2.19%
CC(C)(C)C(=O)OCOP(=O)(COCCn1cnc2c(N)ncnc21)OCOC(=O)C(C)(C)C | 0.989%
O=C=NC1CCC(CC2CCC(N=C=O)CC2)CC1 (configuration not stated) | -6.62%
CC(C)CC=O | -3.92%
O=c1c2ccccc2nnn1CCl | -0.943%
C=CCCCCCC | 0.749%
COCCOCCOCCOCCOC | -3%
CCN(CCO)CCCC(C)Nc1ccnc2cc(Cl)ccc12 (configuration not stated) | 0.807%
Cc1cc(CC(=O)O)c(C)n1-c1ccc(Cl)cc1 | -5.61%

These compounds were tested against Glucocorticoid receptor (Homo sapiens) (UniProt P04150) (assay: qHTS assay to identify small molecule antagonists of the glucocorticoid receptor (GR) signaling pathway (AID 720692; active = well fitted inhibition curve with a large enough effect in the signal ratio in the repeat runs, not every such curve was filed as active; the % refers to the signal ratio)). Settings: GR-bla HeLa, beta-lactamase FRET ratio, dexamethasone-stimulated, 18 h; series mostly up to 58.5 µM; activity change, negative = inhibition: at the top concentration.
Procedure, shortened: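 Fluorescence from cleaved LiveBLAzer B/G FRET substrate reports GRE-driven beta-lactamase in HeLa cells; compounds are tested against 5 nM dexamethasone (final) over 18 h at 37 C, substrate incubation 2 h at room temperature.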

SMILES | activity change, negative = inhibition
CCCCCCCCN(C)C | -0.547%
CCN(CC)CCc1nc(-c2ccccc2)no1 | 13.8% [at 27 µM]
CC(C)CCCC(C)CCO (configuration not stated) | 5.52%
COc1ccc2[nH]c(S(=O)Cc3ncc(C)c(OC)c3C)nc2n1 (configuration not stated) | 8.7%
NC(=S)N/N=C/c1cccnc1 | -5.25%
NCc1ccccc1 | -1.34%
COc1ccccc1OC(=O)Oc1ccccc1OC | -11.1%
Cc1c(Cn2ccnc2)c2ccccc2n1CCC(=O)O | 0.223%
CC(C)(C)C(=O)OCOP(=O)(COCCn1cnc2c(N)ncnc21)OCOC(=O)C(C)(C)C | -20.3%
O=C=NC1CCC(CC2CCC(N=C=O)CC2)CC1 (configuration not stated) | -1.83%
CC(C)CC=O | -7.26%
Cc1ccc(C(C)c2ccc(C)c(C)c2)cc1C | 0.0436%
C=CCCCCCC | -12.2%
CCN(CCO)CCCC(C)Nc1ccnc2cc(Cl)ccc12 (configuration not stated) | 7.3%
